Rows were chosen to be rich in hits. Some 3.7% of all compounds tested hit in one or more screens of this group.
MazF activator – MazEF (E. coli) toxin RNase activation; FAM/BHQ RNA-DNA oligo cleavage fluorescence, 5 h; activation, % at 20 µM; actives 0.32% (n = 350,000); AID 504720; in the data active = activation above about 50%
Anthrax LF inh2 – inhibitors of Bacillus anthracis lethal factor protease; P15917; multiplex microsphere protease cleavage assay, LF; inhibition, % at 10 µM; actives 0.12% (n = 360,000)
BoNT F protease – blocks Botulinum neurotoxin F light chain protease; actives 0.22% (n = 360,000); Multiplex microsphere protease cleavage assay, flow cytometry; inhibition, % at 10 µM; in the data active = inhibition above about 35%, passing the limit was not always enough; inconclusive = no clear call, values can overlap the other calls
Autofluor counter – counter-screen for toxin protease inhibitors: compound fluorescence | compound autofluorescence counterscreen, microsphere flow cytometry; stronger effect = higher value | fluorescence intensity (no concentration beside the values) | actives 3.1% (n = 360,000); in the data active = fluorescence intensity above about 16000; inconclusive = no clear call, values can overlap the other calls
BoNT A protease – inhibitors of Botulinum neurotoxin A light chain protease; multiplex microsphere protease substrate cleavage, flow cytometry; inhibition, % at 10 µM; actives 0.17% (n = 360,000); AID 588499
Large screens that a line does not name were inactive. Cut-off read from the data, not from the text of the source, unless noted: active = inhibition above about 30%; inconclusive = no clear call, values can overlap the other calls; inactive = below that.

CN(C)c1ccc(C2N(C(=O)N3CCOCC3)CCN2S(=O)(=O)c2ccccc2)cc1 (configuration not stated)	none
CSc1ccccc1NC(=O)Nc1cccc(Cl)c1	MazF activator 119.1, Autofluor counter 23180
O=c1c2c([N+](=O)[O-])cc([N+](=O)[O-])cc2sn1Cc1ccccc1	BoNT F protease 56, BoNT A protease 50
O=C(NCCc1ccccn1)c1n[nH]c(=O)c2ccccc12	Autofluor counter 22070
Cc1noc(C)c1-c1ccc(C(=O)NCc2cccs2)c2occc12	none (no result: MazF activator)
Clc1ccccc1OCCCCn1ccnc1	none
CCOC1=C2[C@@H](CN(S(=O)(=O)c3ccc(C)cc3)[C@H]2c2cccc3ccccc23)[C@H]2C(=O)N(CC)C(=O)[C@H]2C1	none (no result: MazF activator)
O=C(Nc1ncnc2c1ncn2[C@@H]1O[C@H](/C=C/C(=O)N2CCN(c3ccc(F)cc3)CC2)[C@@H](O)[C@H]1O)c1ccccc1	none (no result: MazF activator)
O=C(COC(=O)CCC(=O)c1ccc(F)cc1)NCc1ccco1	none
CN1CCN(NC(=O)CN2C(=O)/C(=C/c3ccccc3Cl)SC2=S)CC1	Autofluor counter 16697
CCCc1ncc(C(=O)c2ccc(OC)cc2)n1C	Autofluor counter 24262
CCOC(=O)N1CCN(CC(=O)Nc2c(C(=O)OC)[nH]c3cc(C)ccc23)CC1	Autofluor counter 23057
Cc1ccccc1OCCCCCn1ccnc1	Autofluor counter 24874
Cc1ccccc1-c1nc2sc(-c3ccccc3)cc2c(=O)o1	Autofluor counter 17440, BoNT A protease inconclusive
OC[C@@H]1CN(Cc2cccs2)C[C@H](n2cnc3c(N4CCCC4)ncnc32)O1	none (no result: MazF activator)
Cc1ccc(S(=O)(=O)c2nc(Nc3ccccc3C#N)sc2Cl)cc1	none
O=C(NCC(c1ccco1)N1CCCCC1)c1cc2c(s1)CCCC2 (configuration not stated)	none
CN1CCN(C2=C(Cl)C(=O)C(c3cnc(N4CCCCC4)s3)=C(Cl)C2=O)CC1	Autofluor counter 19751
COc1cc(C(O)c2nc(-c3ccc(N(C)C)cc3)cs2)ccc1F (configuration not stated)	none (no result: MazF activator)
CCOC(=O)c1ccc(NC(=O)Cn2nnc(-c3ccccc3)n2)cc1	BoNT F protease inconclusive
C[C@@H]1CN([C@H](C)CO)C(=O)CCCn2nncc2CO[C@H]1CN(C)Cc1cccnc1	none
O=[N+]([O-])c1cc(F)c(N2CCOCC2)cc1N1CCCCC1	Autofluor counter 24982
CN1C=CC(C(C(N)=O)c2ccccc2)c2ccccc21 (configuration not stated)	none
O=C(Nc1ccc(-c2cnco2)cc1)c1ccc(F)cc1F	BoNT F protease inconclusive, BoNT A protease inconclusive
Cc1ccc(C(C#N)N2CCOCC2)cc1 (configuration not stated)	Autofluor counter 22170
O=[N+]([O-])c1ccc(/C=N/n2cnc3ccccc32)s1	MazF activator 189.2
Cc1ccc(C(=O)Oc2oc(-c3ccccc3)nc2C=Nc2ccc(N(C)C)cc2)cc1	MazF activator 870
CCOC(=O)C1(C)C(=O)CC2c3nc4ccccc4cc3CN2C1=O (configuration not stated)	none
Cc1ccc(-n2c(-c3ccc(Br)cc3)c[n+]3c2CCc2ccc4cccnc4c2-3)cc1	Autofluor counter 21635
O=C(NCc1ccc(F)c(F)c1)C1Cc2c(-c3ccc4c(c3)OCO4)ccnc2O1 (configuration not stated)	none (no result: MazF activator)
COC(=O)[C@H](CO)N1C(=O)[C@@H]2[C@H](C1=O)C1C=C[C@H]2C1	none
CCOC(=O)c1c(NC(=O)C(Sc2ccccc2)c2ccccc2)sc(C(N)=O)c1C (configuration not stated)	Autofluor counter 23438
O=C(NCc1ccc(F)cc1)C(c1cccs1)N(C(=O)c1csnn1)C1CC1 (configuration not stated)	Autofluor counter 16343, BoNT A protease inconclusive
COc1ccccc1N1CCN(C(=O)C2CCC(Cn3c(=S)[nH]c4ccccc4c3=O)CC2)CC1 (configuration not stated)	Autofluor counter 17156
O=C1NC[C@@H](CCCCN2C[C@H](Cc3ccc(O)cc3)N(CCc3ccccc3)C(=O)C2=O)N(Cc2ccccc2)C1=O	none (no result: MazF activator)
Cc1ccc(C(=O)Nc2nnc([C@H]3C[C@H](O)[C@@H](CO)O3)s2)cc1	none (no result: MazF activator)
CCOC(=O)Nc1nc2ccc(Cn3cccc3)cc2[nH]1	none
O=C(Nc1nc2c(s1)CCCC2)c1cccs1	none
Cc1ccc2c(c1)CCCN2C(=O)c1ccco1	Autofluor counter 22783
CCOCCCn1c(=S)[nH]c2cc(C(=O)N3CCOCC3)ccc2c1=O	Autofluor counter 17022
O=C(Cn1nc(Cl)nc1Cl)c1cc2ccccc2oc1=O	Autofluor counter 16246
COc1cccc(CNCC(O)(c2ccc(Cl)cc2)c2ccc(Cl)cc2)c1	Autofluor counter 23322
Cc1cc(C)c2c(c1)c(C)cc1nnc(SCC(=O)c3cccs3)n12	MazF activator 73.7
O=C(OCC(=O)N1CCN(c2ccccc2)CC1)c1cc(F)c(F)cc1Cl	none
Cc1nc(C)c(-c2csc(Nc3ccc(Cl)cn3)n2)s1	none
OC(Cn1ccnc1)c1ccc(Cl)cc1Cl (configuration not stated)	MazF activator 159
Cc1ccc(OCC(=O)N2CCN(C3=NS(=O)(=O)c4ccccc43)CC2)cc1	Autofluor counter 20779
COc1ccc(CNC(=O)CCc2c[nH]c3ccccc23)cc1	none
Cc1cc(C(=O)Nc2ccon2)c(C)o1	none
CCOc1cc(NC(=O)c2ccco2)c(OCC)cc1NC(=O)CCC(=O)NCc1cccnc1	Autofluor counter 19666
OC(CCCN1CCCCC1)(c1ccccc1)c1ccc(C(F)(F)F)cc1 (configuration not stated)	none
Cc1nc2ccccc2n1/N=C/c1ccc([N+](=O)[O-])s1	none
O=C(NCCN1CCOCC1)c1noc2c1CCc1ccccc1-2	Autofluor counter 23180
FC(F)(F)c1cccc(Oc2ccc3c(C(F)(F)F)cc(C(F)(F)F)nc3n2)c1	Autofluor counter 21842, BoNT A protease inconclusive
COc1ccc(Br)cc1C(=O)Nc1ccccc1-c1ccccc1	Autofluor counter 28074
O=c1c2cnn(-c3ccccc3)c2nc(-c2ccco2)n1-c1ccccc1	Autofluor counter 22323
CCOc1ccc(C(=O)Nc2ccccc2-c2ccccc2)cc1Cl	Autofluor counter 17980
CC(C)C[C@H]1CNC(=O)C(=O)N1CC1CCN(CC2CCC(C(C)(C)C)CC2)CC1 (some centres not stated)	none
COc1cccc(N2CCN(C3CCCC(C)C3)CC2)c1 (configuration not stated)	Autofluor counter 24685
c1ccc(OCc2nc(-c3cccs3)no2)cc1	Autofluor counter 19681
CCOc1ccc(Cl)cc1-c1cc(C(=O)NC(C)C)[nH]n1	none (no result: MazF activator)

From PubChem BioAssay
